# Records with an inconclusive call do not appear. Where a call stands in place of a potency, no number is given. Calls of active or inactive are those of the source. The call rests on the fitted dose curve; in most records, active means well fitted activation curve with a large enough effect in the repeat runs; inconclusive means weak or mixed curves; inactive means no such curve, though single readings can be large or run the other way.
# Target: Nuclear receptor subfamily 1 group I member 3 (Homo sapiens) (UniProt Q14994)
# Assay: qHTS assay to identify small molecule agonists of the constitutive androstane receptor (CAR) signaling pathway (AID 1224839); further: nearly all actives have a fitted effect of over 15% in size;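 on activation: HepG2 cells stably carrying human CAR and a CYP2B6 luciferase reporter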
# Conditions: HepG2 hCAR CYP2B6-luciferase, agonist mode, 24 h; series mostly up to 92.4 µM
# Text: National Center for Advancing Translational Sciences [NCATS] NIH Chemical Genomics Center [NCGC] U.S. Environmental Protection Agency [EPA] National Institutes of Environmental Health Sciences [NIEHS] National Toxicology Program [NTP] Assay overview: The constitutive androstane receptor (CAR) is a nuclear receptor which regulates multiple drug metabolizing enzymes (DMEs) and transporters. Activating CAR will generally increase the transcription and subsequent translation of CYP2B6 and CYP3A4. These two DMEs represent about 50% of the drug metabolizing potential in the body. […] Recently, there have also been studies performed indicating CARs role in energy metabolism and cancer therapy. Therefore, inducing CARs activity could have a potential effect on diabetes and cancer. Identifying environmental toxins and compounds which modulate CAR, through the use of the Tox21 10K compound collection, will be an important step in determining the toxicity and potential therapeutic effects these factors will have on the human body.
# Assay Protocol Summary: A double-stable (hCAR and CYP2B6-2.2kb) transfected cell line, derived from human hepatoma (HepG2) cells, was utilized for the duration of the quantitative high-throughput screens. The HepG2-CYP2B6-hCAR cells suspended in DMEM culture medium supplemented with 10% FBS, 5 ug/mL blasticidin, 0.5 mg/mL geneticin, 100 U/mL penicillin and 100 ug/mL streptomycin were dispensed at 2500 cells/4 uL/well in 1536-well white solid bottom plates using a Multidrop Combi. After the assay plates were incubated at 37 C/5% CO2 for 4 hrs, 23 nL of compounds at 15 concentrations (from 5-48 columns) or positive control (from 1 to 4 columns) were transferred to the assay plates using a Pintool station. One uL of PK11195, was added using a Flying Reagent Dispenser to generate a final concentration of 0.75 uM PK11195 inside each well. After a 24 hr incubation period at 37 C/5% CO2, four uL of ONE-Glo reagent was added into the assay plates using a Flying Reagent Dispenser. After a 30 min incubation period at room temperature, the luminescence intensity in the assay plates was measured using a ViewLux plate reader.
# Potency means the concentration at half of the fitted maximal effect.
# Nuclear receptor subfamily 1 group I member 3 (Homo sapiens), sequence (Q14994 whole entry, looked up): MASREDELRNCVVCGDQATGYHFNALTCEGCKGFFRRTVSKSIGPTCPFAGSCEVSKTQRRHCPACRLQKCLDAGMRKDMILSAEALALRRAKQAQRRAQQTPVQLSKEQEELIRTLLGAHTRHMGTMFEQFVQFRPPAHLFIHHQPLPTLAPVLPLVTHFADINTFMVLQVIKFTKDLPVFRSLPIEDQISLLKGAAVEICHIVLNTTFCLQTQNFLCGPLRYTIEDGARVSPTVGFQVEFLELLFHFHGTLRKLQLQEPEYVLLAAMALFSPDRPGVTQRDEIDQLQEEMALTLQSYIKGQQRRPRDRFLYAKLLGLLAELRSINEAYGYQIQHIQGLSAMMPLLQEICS
row,SMILES,Potency
1,COCC(=O)N(c1c(C)cccc1C)N1CCOC1=O,inactive
2,COc1cc2c(cc1OC)[C@@]13CCN4CC5=CCO[C@H]6CC(=O)N2[C@H]1[C@H]6[C@H]5C[C@H]43,inactive
3,O=C(N[C@H]1CN2CCC1CC2)c1cc2ccoc2cn1,inactive
4,O=P(O)(Oc1ccccc1)Oc1ccccc1,inactive
5,CCS(=O)(=O)C(C)(C)S(=O)(=O)CC,inactive
6,COc1cc(OC)nc(Oc2cccc(Oc3nc(OC)cc(OC)n3)c2C(=O)O)n1,inactive
7,Nc1cnn(-c2ccccc2)c(=O)c1Cl,inactive
8,CCN(CC)C(=O)[C@@H]1C=C2c3cccc4[nH]cc(c34)C[C@H]2N(C)C1,inactive
9,Cc1cnc[nH]1,inactive
10,CSc1ccc(C(=O)C(C)(C)N2CCOCC2)cc1,30.6 µM (active)
11,CC1(C)CON(Cc2ccccc2Cl)C1=O,48.6 µM (active)
12,CN1CCN(C(=O)O[C@H]2c3nccnc3C(=O)N2c2ccc(Cl)cn2)CC1,inactive
13,C=C(C)CN(CC)c1c([N+](=O)[O-])cc(C(F)(F)F)cc1[N+](=O)[O-],inactive
14,Nc1cc2c3c(c1)C(c1ccccc1)=N[C@@H](NC(=O)c1cccnc1)C(=O)N3CC2,inactive
15,CCCCN(CCCCO)N=O,inactive
16,CCC(=O)c1ccccc1,inactive
17,CNC(=O)Oc1c(C(C)(C)C)cc(C)cc1C(C)(C)C,10.9 µM (active)
18,COc1cc(OC)nc(NC(=O)NS(=O)(=O)c2ncccc2C(=O)N(C)C)n1,inactive
19,CCCCOC(=O)c1ccccc1C(=O)O,inactive
20,CC(=O)CC(c1ccc(Cl)cc1)c1c(O)c2ccccc2oc1=O (stereo not given),inactive

row,SMILES,Potency
1,Nc1cc(Cl)ccc1O,52.7 µM (active)
2,CCC#N,inactive
3,CCN(CC)C(C)C(=O)c1ccccc1 (stereo not given),inactive
4,CC1CCCCC1NC(=O)Nc1ccccc1 (stereo not given),30.6 µM (active)
5,COP(N)(=S)Oc1ccccc1C(=O)OC(C)C (stereo not given),30.6 µM (active)
6,CC(CCc1ccccc1)NC(C)C(O)c1ccc(O)cc1 (stereo not given),inactive
7,CCOc1nc(C(Cl)(Cl)Cl)ns1,inactive
8,N#CC(O)c1ccccc1 (stereo not given),inactive
9,[As]#[In],inactive
10,CCCSP(=S)(OCC)Oc1ccc(Cl)cc1Cl (stereo not given),27.3 µM (active)
11,CC(=O)Nc1cc([As](=O)(O)O)ccc1O,inactive
12,ClCCOCOCCCl,inactive
13,CCc1cc2c(s1)-n1c(C)nnc1CN=C2c1ccccc1Cl,inactive
14,O=C1OC(CCN2CCCCC2)OC1(c1ccccc1)c1ccccc1 (stereo not given),inactive
15,COC(=O)c1ccccc1S(=O)(=O)NC(=O)Nc1nc(C)cc(C)n1,inactive
16,O=C1OC(=O)C2C1C1(Cl)C(Cl)=C(Cl)C2(Cl)C1(Cl)Cl (stereo not given),inactive
17,Cc1cc(C)c(C(=O)P(=O)(C(=O)c2c(C)cc(C)cc2C)c2ccccc2)c(C)c1,inactive
18,NC(=S)C(N)=S,inactive
19,Nc1ccccc1Cl,inactive
20,O=NN1CCN(N=O)CC1,inactive

# Reference: PubChem BioAssay (Tox21)
